Screening results: PubChem BioAssay, The Scripps Research Institute Molecular Screening Center
TbREL1 inh: TbREL1 inhibition, primary screen; inhibition, % at 9.66 µM; P86926; TbREL1 RNA ligation, FRET fluorescence; 0.49% of 89,000 active;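 active means inhibition above the mean inhibition across all screened compounds plus 3 SD, cut at about 11% in these data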;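 further: 0% = plate median of test wells and 100% = NSC42067 control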
Target sequence (P86926 whole entry, looked up): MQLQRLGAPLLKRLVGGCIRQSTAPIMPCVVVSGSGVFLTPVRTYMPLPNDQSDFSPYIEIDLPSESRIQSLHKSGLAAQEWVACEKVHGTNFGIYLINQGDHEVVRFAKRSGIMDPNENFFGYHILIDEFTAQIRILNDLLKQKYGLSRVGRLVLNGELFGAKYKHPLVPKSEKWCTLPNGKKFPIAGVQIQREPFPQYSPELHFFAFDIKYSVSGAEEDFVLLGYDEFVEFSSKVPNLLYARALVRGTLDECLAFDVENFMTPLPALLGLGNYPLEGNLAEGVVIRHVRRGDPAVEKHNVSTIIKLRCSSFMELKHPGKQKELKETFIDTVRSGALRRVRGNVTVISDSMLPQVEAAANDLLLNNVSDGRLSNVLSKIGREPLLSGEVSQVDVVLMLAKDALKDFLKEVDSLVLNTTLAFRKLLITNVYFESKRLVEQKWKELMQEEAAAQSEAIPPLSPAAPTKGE
TbREL1 conf: TbREL1 inhibition, confirmation. shares compounds with TbREL1 inh. TbREL1 RNA ligation, FRET fluorescence. inhibition, % at 9.66 µM. 37% of 390 active. AID 1117282;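 active means mean inhibition across replicates above a set limit taken from the earlier primary screen, cut at about 11% in these data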;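 further: 0% = REL1 with substrate and DMSO and 100% = REL1 plus control inhibitor NSC42067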
Starred values were filed as active, the others as inactive. Only a selection was taken, and hits are over-represented in it overall.

SMILES	TbREL1 inh	others
C=CCNc1nc(NCc2cccc(OC)c2)c2sc(-c3ccccc3)cc2n1	2.4
Oc1ccc(-c2cn3c(n2)SCC3)cc1	-3.5
CC(=O)N1CCN(c2ccc(C(N)=O)cc2[N+](=O)[O-])CC1	5.7
COc1ccc(-c2nc(CN3CCN(c4cc(C)nc(C)c4)CC3)c(C)o2)c2ccccc12	14.7*	TbREL1 conf=9.9
Cc1cc(=O)c(C(=O)O)nn1-c1ccccc1[N+](=O)[O-]	0.6
COc1cccc(C(=O)N(CCN2CCOCC2)Cc2ccc(OC)c(OC)c2)c1	0.8
COc1ccc(N2CCN(CCCNC(=O)Cn3c(=O)c4cccn4c4c(C)ccnc43)CC2)cc1	-9.2
OC(c1ccccc1)(c1ccccc1)C1CCN(CCCOc2ccc(Cl)cc2)CC1	9.0
COC(=O)C1=C(C)N(Cc2ccccc2C(F)(F)F)C(=NCc2ccccc2)NC1CCc1ccccc1 (stereo not drawn)	20.6*	TbREL1 conf=19.6*
CC(/C=N\NC(=O)CSc1nnc(-c2ccc(Br)cc2)n1-c1ccccc1)=C\c1ccco1	1.2
CC1(C)CC(NC(=O)c2ccc(-c3ccc([N+](=O)[O-])cc3)o2)CC(C)(C)N1	11.8*	TbREL1 conf=4.1
Cc1ccc(NC(=O)C2CCCN(c3nnc(-n4cccc4)s3)C2)cc1C (stereo not drawn)	3.0
C/C=C/c1ccc([C@H]2[C@@H](CN(CC(C)C)S(=O)(=O)c3ccccc3[N+](=O)[O-])N(C(=O)Nc3cccc(OC)c3)[C@H]2CO)cc1	-4.1
NC(=O)c1c(N)[nH]c(C(=O)c2ccccc2)c1-c1cccc2ccccc12	-4.4
CCn1c2ccccc2c2cc(C=Nn3c(-c4ccccn4)n[nH]c3=S)ccc21	2.8
Cc1cccc(-n2c(CNC(=O)COc3ccccc3)nnc2SCC(=O)Nc2nccs2)c1	2.9
O=C(NCCc1nnc2ccc(NCc3ccc(Cl)cc3)nn12)c1ccccc1	-0.2
CC(C)C(C)NC(=O)Cn1cnc2c(oc3ccccc32)c1=O (stereo not drawn)	2.1
O=Cc1ccc(-c2cccc(C(=O)O)c2)o1	1.4
O=C1C2C(C(=O)N1Cc1ccco1)C1C=CC2C12CC2 (stereo not drawn)	-1.9
CN(C(=O)c1ccccc1C(=O)OCC(=O)c1ccc(F)c(F)c1)C1CCCCC1	11.5*	TbREL1 conf=1.7
COc1ccc(-c2cc(C(=O)N3CCCC3)no2)cc1	3.7
Nc1[nH]c(C(=O)c2ccccc2)c(-c2ccc(O)cc2)c1C(=O)NCCc1c[nH]c2ccccc12	-4.6
Oc1ccc(-c2cn3c(n2)SCC3)cc1O	17.0*	TbREL1 conf=40.6*
Cc1cccc(CN(C)CCc2ccccn2)c1	1.8
SMILES	TbREL1 inh	others
CN(C)CCNC(=O)/C=C/c1cn(-c2ccccc2)nc1-c1cc2ccccc2oc1=O	11.9*	TbREL1 conf=3.7
Cc1c(NC(=O)CN2C(=O)c3ccc([N+](=O)[O-])cc3C2=O)c(=O)n(-c2ccccc2)n1C	-1.9
Cc1ccc2c(n1)sc1c(-c3ccc(Br)cc3)c(C#N)c(N)nc12	-1.3
CCCCc1ccc2nc(NC(=O)c3cccs3)sc2c1	4.5
CCN(CC)CCn1c(=N)n(CC(O)COc2ccccc2)c2ccccc21 (stereo not drawn)	3.3
O=C(c1cc(-c2ccc(F)cc2)no1)N1CCN(Cc2ccc3c(c2)OCO3)CC1	-3.4
CC(COc1ccc(C#N)cc1)CN1CCC(C(O)(c2ccccc2)c2ccccc2)CC1 (stereo not drawn)	6.1
O=C1C[C@@H](C(=O)Nc2ccc(Cl)cc2)[C@@H](c2ccccc2)O1	-1.9
CCCC[C@H]1C2CC(OC(=O)Nc3ccc(C)cc3)C(C2)[C@H]2CCCCN21 (stereo partly drawn)	-0.7
CC(C)(N[C@@H](Cc1ccccc1)C(=O)NCCc1c[nH]c2ccccc12)C(=O)NC1CCCCC1	-5.8
Cc1ccc(CNc2cnccn2)cc1	-0.1
CCC[C@H]1[C@@H](OC(=O)N2CCN(c3ccccc3)CC2)CC[C@@]23CCCN2C(=O)CCC[C@@H]13	-8.0
C[C@H]1[C@@H](OC(=O)Nc2cc(Cl)ccc2Cl)CC[C@@]23CCCN2C(=O)CCC[C@@H]13	-3.2
Cc1ccnc(SCc2cc(=O)c(OC(=O)c3ccc(C)c([N+](=O)[O-])c3)co2)n1	6.2
CCCCCCSc1cc(-c2nc3ccc(Cl)cn3c2NC2CCCCC2)ccc1OC	-1.7
CN(CCC#N)C(=O)COC(=O)c1ccc2[nH]c3c(c2c1)CCCC3	1.5
C[C@H]1CCCN1c1ccc2c(c1)OCCCN(C1CC1)S2(=O)=O	3.4
CN(C)CCCN(C(=O)c1ccc(S(=O)(=O)N2CCCCC2)cc1)c1nc2cc3c(cc2s1)OCO3	10.9
COc1ccc(N)cc1C#N	-2.3
COC(CNC(=O)[C@H](Cc1ccccc1)NC(C)(C)C(=O)NC1CCCCC1)OC	8.6
O=c1cc2oc3cc(O)c(O)cc3c(-c3ccccc3[N+](=O)[O-])c-2cc1O	20.9*	TbREL1 conf=25.5*
CCCC1CCC2(CC1)CCC2OC(=O)Nc1cccc(C(F)(F)F)c1 (stereo not drawn)	11.9*	TbREL1 conf=7.9
COc1ccc(CN2C(=O)c3cccnc3C2Nc2cc(Cl)ccc2OC)cc1 (stereo not drawn)	31.8*	TbREL1 conf=41.3*
O=c1c(-c2cccc([N+](=O)[O-])c2)[n+]([O-])c2ccccc2n1O	12.1*	TbREL1 conf=4.5
Nc1nnc(SCC(=O)c2ccc3ccccc3c2)s1	-2.4
SMILES	TbREL1 inh	others
CN(C)CCCN(C(=O)c1ccc(S(=O)(=O)N(C)C2CCCCC2)cc1)c1nc2ccc(Br)cc2s1	16.0*	TbREL1 conf=8.2
O=C(NCc1ccccc1CN1CCCC1)C1CCN(C(=O)c2ccc(Cl)cc2)CC1	1.6
C=CCCC(=O)N[C@H]1CC[C@@]23CCCN2C(=O)CCC[C@H]3[C@H]1C	-2.5
Cc1nn(C(=O)Cn2cc([N+](=O)[O-])cn2)c(C)c1Cl	11.3*	TbREL1 conf=3.5
c1ccc2cc3[nH]c(CNc4nc(N5CCOCC5)nc5c4ncn5-c4ccsc4)nc3cc2c1	0.5
Cc1ccc(CN2CCCCC(NC(=O)c3ccc(Br)cc3)C2=O)cc1 (stereo not drawn)	-5.1
CC(=O)c1c(C)[nH]c(C(=O)Nc2ccccc2C)c1C	-0.9
COc1cc(O)c(C(CC(=O)N2CCC(C)CC2)c2ccc3c(c2)OCO3)c(OC)c1 (stereo not drawn)	4.6
COc1ccc(Cn2cc(COC(=O)N3CCCC3)nn2)cc1	-2.2
COc1cccc(C(=O)Nc2ccccc2F)c1	2.7
COC(=O)[C@]12C[C@H](CC(=O)NCc3cccs3)C(=O)N(Cc3ccccc3)C1=C[C@H](COCc1ccccc1)O[C@@H]2C	2.4
CCCC(C(=O)NCc1ccco1)N(CC1CCCO1)C(=O)CNS(=O)(=O)c1ccc(F)cc1 (stereo not drawn)	-1.8
O=C(c1cccnc1)N1CCN(Cc2cccc(Br)c2)CC1	11.5*	TbREL1 conf=5.8
Cc1ccc(-n2c(COc3ccccc3)nnc2SCC(=O)Nc2ccccc2-c2ccccc2)cc1	3.7
O=c1c(O[C@H]2O[C@@H](CO)[C@H](O)[C@@H](O)[C@@H]2O)c(-c2ccc(O)cc2)oc2cc(O)cc(O)c12	3.4
CCCOC(=O)c1ccc(O)c(OC)c1	-4.1
CC(C)CCN(C)C1CCN(C(=O)Nc2ccccc2)CC1	0.2
